The text below walks through data of PubChem BioAssay (Tox21).

Molecules are shown by their SMILES. Inconclusive results are not listed. Entries that show only a call come without a potency. Calls of active or inactive are those of the source. The call rests on the fitted dose curve.

The nature of the first experiment: p53 small molecule agonists, cell-based qHTS assay with human liver microsomes (AID 1963577). Particulars: HCT-116 p53RE-bla with human liver microsomes, ratio, 16 h; series mostly up to 66 µM; activation: at the top concentration. In outline:
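Cells carrying a p53-responsive bla reporter were rested 5 h (37 C, 5% CO2) before compound transfer. Human liver microsomes plus NADPH, 0.5 mg/mL final apiece, supplied metabolism during the 16 h 37 C exposure.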
A general note: In qHTS, concentration-response curves come from the screen itself.
On to `CC(=O)O[C@]1(C(C)=O)CC[C@H]2[C@@H]3C[C@H](C)C4=CC(=O)CC[C@]4(C)[C@H]3CC[C@@]21C`, for which the “activation” value was 2.8% (inactive).

Regarding `COC(=O)c1ccc(O)cc1`, the Potency entry was “inactive”.

For the molecule `CC(=O)CC(C)(C)O`, the Potency entry is “inactive”.

Regarding `O=c1[nH]cc(F)c(=O)[nH]1`, the Potency result was “inactive”.

`COc1ccc(Cl)cc1C(=O)NCCc1ccc(S(=O)(=O)NC(=O)NC2CCCCC2)cc1`: the Potency result is “inactive”.

`CC(=O)OC/C=C(C)/C=C/C=C(C)/C=C/C1=C(C)CCCC1(C)C`: the Potency result is “inactive”.

Consider `CCCCCCCCCCN`, for which the Potency entry was “inactive”.

For the molecule `C[C@H]1C[C@H]2[C@@H]3CCC4=CC(=O)C=C[C@]4(C)[C@@]3(F)[C@@H](O)C[C@]2(C)[C@@]1(O)C(=O)CO`, the Potency entry is “inactive”.

Turning to `CCCCN(CCCC)CCCC`, the Potency result is “inactive”.

Take `CCCCCCC(C)O` (stereo not given): the Potency entry was “inactive”.

As for `O=[Se](O)O`, the “activation” value is -0.0797% (inactive).

For the molecule `Cc1ccc(S(=O)(=O)NCl)cc1`, the “activation” value was -0.113% (inactive).

For `CC(=O)O[C@]1(C(C)=O)CC[C@H]2[C@@H]3C=C(Cl)C4=CC(=O)CC[C@]4(C)[C@H]3CC[C@@]21C`, the Potency result is “inactive”.

On to `CCC(C)C=O` (stereo not given), for which the Potency result is “inactive”.

For the molecule `CC1(C)S[C@@H]2[C@H](NC(=O)[C@H](N)c3ccccc3)C(=O)N2[C@H]1C(=O)O`, the Potency result was “inactive”.

As for `CC(C)[N+](C)(CCOC(=O)C1c2ccccc2Oc2ccccc21)C(C)C`, the Potency result was “inactive”.

Turning to `CC(C)(C)NC(=O)[C@H]1CC[C@H]2[C@@H]3CC[C@H]4NC(=O)C=C[C@]4(C)[C@H]3CC[C@]12C`, the Potency result was “inactive”.

With `Cn1c(=O)c2[nH]cnc2n(C)c1=O`, the Potency result is “inactive”.

As for `CCCCC/C=C\C/C=C\CCCCCCCC(=O)O`, the Potency entry is “inactive”.

`CCCc1c(OCCCCc2nn[nH]n2)ccc(C(C)=O)c1O`: the “activation” value is -5.37% (inactive).

Take `CC(=O)c1ccc(O)cc1`: the Potency entry is “inactive”.

With `NC(=O)c1ccccc1O`, the Potency entry is “inactive”.

Turning to `CC(C)CC(C)CC(O)CC(C)C` (stereo not given), the Potency entry was “inactive”.

`C[C@]12CCC(=O)C=C1CC[C@@H]1[C@@H]2C(=O)C[C@@]2(C)[C@H]1CC[C@]2(O)C(=O)CO`: the Potency result was “inactive”.

For the molecule `CC(=O)Nc1ccc(C(=O)O)cc1`, the Potency entry was “inactive”.

As to `Nc1c2c(nc3ccccc13)CCCC2`, the Potency result is “inactive”.

Consider `C[C@H]1C[C@@H]2[C@H]([C@@H](O)C[C@@]3(C)[C@H]2CC[C@]3(O)C(=O)CO)[C@@]2(C)C=CC(=O)C=C12`, for which the Potency result was “inactive”.

With `C=CCNC(N)=S`, the Potency entry is “inactive”.

For the molecule `CC(=O)Nc1ccc(C(=O)CCl)cc1`, the Potency entry is “inactive”.

As for `CCOC(N)=O`, the Potency entry is “inactive”.

Take `NC(=O)NO`: the Potency entry is “inactive”.

As for `O=C(O)CN(CC(=O)O)CC(=O)O`, the Potency entry was “inactive”.

For the molecule `CN1C(C(=O)Nc2ccccn2)=C(O)c2ccccc2S1(=O)=O`, the Potency entry is “inactive”.

As to `O=CCCCC=O`, the Potency result is “inactive”.

On to `COCCc1ccc(OCC(O)CNC(C)C)cc1` (stereo not given), for which the Potency entry is “inactive”.

Take `CCN(CC)CCOC(=O)c1ccc(N)cc1`: the Potency entry was “inactive”.

In the case of `CC(C)Cc1ccc(C(C)C(=O)O)cc1` (stereo not given), the Potency result is “inactive”.

For the molecule `O=c1c(-c2ccc(O)cc2)coc2cc(O)cc(O)c12`, the Potency entry was “inactive”.

In the case of `CCc1ccc(CCOc2ccc(CC3SC(=O)NC3=O)cc2)nc1` (stereo not given), the Potency result was “inactive”.

Regarding `Cc1nnc(NS(=O)(=O)c2ccc(N)cc2)s1`, the Potency result was “inactive”.

The nature of the next experiment: p53 small molecule agonists, cell-based qHTS assay with rat liver microsomes (AID 1963578). As to conditions: HCT-116 p53RE-bla, beta-lactamase ratio, 16 h; series mostly up to 66 µM; activation: at the top concentration. Put shortly: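 Fluorescence from a beta-lactamase reporter under a p53 response element was measured after cells had been incubated 16 h at 37 C with test compound and rat liver microsomes plus NADPH (0.5 mg/mL final each).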
With `CC(=O)O[C@]1(C(C)=O)CC[C@H]2[C@@H]3C[C@H](C)C4=CC(=O)CC[C@]4(C)[C@H]3CC[C@@]21C`, the Potency entry is “inactive”.

Turning to `COC(=O)c1ccc(O)cc1`, the Potency result was “inactive”.

In the case of `CC(=O)CC(C)(C)O`, the Potency entry was “inactive”.

For the molecule `O=c1[nH]cc(F)c(=O)[nH]1`, the Potency entry was “inactive”.

In the case of `COc1ccc(Cl)cc1C(=O)NCCc1ccc(S(=O)(=O)NC(=O)NC2CCCCC2)cc1`, the Potency entry was “inactive”.

Regarding `CC(=O)OC/C=C(C)/C=C/C=C(C)/C=C/C1=C(C)CCCC1(C)C`, the Potency entry was “inactive”.

For `CCCCCCCCCCN`, the Potency entry was “inactive”.

For the molecule `C[C@H]1C[C@H]2[C@@H]3CCC4=CC(=O)C=C[C@]4(C)[C@@]3(F)[C@@H](O)C[C@]2(C)[C@@]1(O)C(=O)CO`, the Potency result was “inactive”.

As for `CCCCN(CCCC)CCCC`, the Potency entry is “inactive”.

With `CCCCCCC(C)O` (stereo not given), the Potency result was “inactive”.

As for `O=[Se](O)O`, the “activation” value is -2.76% (inactive).

`Cc1ccc(S(=O)(=O)NCl)cc1`: the Potency entry was “inactive”.

In the case of `CC(=O)O[C@]1(C(C)=O)CC[C@H]2[C@@H]3C=C(Cl)C4=CC(=O)CC[C@]4(C)[C@H]3CC[C@@]21C`, the Potency entry was “inactive”.

With `CCC(C)C=O` (stereo not given), the Potency entry was “inactive”.

Take `CC1(C)S[C@@H]2[C@H](NC(=O)[C@H](N)c3ccccc3)C(=O)N2[C@H]1C(=O)O`: the Potency result was “inactive”.

On to `CC(C)[N+](C)(CCOC(=O)C1c2ccccc2Oc2ccccc21)C(C)C`, for which the Potency entry is “inactive”.

On to `CC(C)(C)NC(=O)[C@H]1CC[C@H]2[C@@H]3CC[C@H]4NC(=O)C=C[C@]4(C)[C@H]3CC[C@]12C`, for which the Potency result was “inactive”.

Turning to `Cn1c(=O)c2[nH]cnc2n(C)c1=O`, the Potency result was “inactive”.

In the case of `CCCCC/C=C\C/C=C\CCCCCCCC(=O)O`, the “activation” value was 2.51% (inactive).

For `CCCc1c(OCCCCc2nn[nH]n2)ccc(C(C)=O)c1O`, the Potency result is “inactive”.

Take `CC(=O)c1ccc(O)cc1`: the Potency result is “inactive”.

Regarding `NC(=O)c1ccccc1O`, the Potency entry is “inactive”.

For `CC(C)CC(C)CC(O)CC(C)C` (stereo not given), the Potency result is “inactive”.

On to `C[C@]12CCC(=O)C=C1CC[C@@H]1[C@@H]2C(=O)C[C@@]2(C)[C@H]1CC[C@]2(O)C(=O)CO`, for which the Potency result is “inactive”.

Take `CC(=O)Nc1ccc(C(=O)O)cc1`: the Potency result was “inactive”.

Turning to `Nc1c2c(nc3ccccc13)CCCC2`, the Potency entry was “inactive”.

On to `C[C@H]1C[C@@H]2[C@H]([C@@H](O)C[C@@]3(C)[C@H]2CC[C@]3(O)C(=O)CO)[C@@]2(C)C=CC(=O)C=C12`, for which the Potency result was “inactive”.

Consider `C=CCNC(N)=S`, for which the Potency entry is “inactive”.

`CC(=O)Nc1ccc(C(=O)CCl)cc1`: the Potency result is “inactive”.

Consider `CCOC(N)=O`, for which the Potency result was “inactive”.

On to `NC(=O)NO`, for which the Potency entry is “inactive”.

For the molecule `O=C(O)CN(CC(=O)O)CC(=O)O`, the Potency result was “inactive”.

For `CN1C(C(=O)Nc2ccccn2)=C(O)c2ccccc2S1(=O)=O`, the Potency entry was “inactive”.

In the case of `O=CCCCC=O`, the Potency result is “inactive”.

As for `COCCc1ccc(OCC(O)CNC(C)C)cc1` (stereo not given), the Potency result is “inactive”.

For `CCN(CC)CCOC(=O)c1ccc(N)cc1`, the Potency result was “inactive”.

As for `CC(C)Cc1ccc(C(C)C(=O)O)cc1` (stereo not given), the Potency result was “inactive”.

Take `O=c1c(-c2ccc(O)cc2)coc2cc(O)cc(O)c12`: the Potency entry was “inactive”.

As for `CCc1ccc(CCOc2ccc(CC3SC(=O)NC3=O)cc2)nc1` (stereo not given), the Potency entry was “inactive”.

For the molecule `Cc1nnc(NS(=O)(=O)c2ccc(N)cc2)s1`, the Potency entry was “inactive”.
